# Screening results (PubChem)
# An excerpt weighted towards active compounds, which were near 1.8% of everything screened.
# SUMO Mot1 rescue: SUMOylation pathway inhibition by Mot1-301 growth rescue. S. cerevisiae Mot1-301 growth rescue, ATP luminescence, 38.5C; percent above DMSO median, 100 means doubled. growth rescue, % at 18.8 µM. hit rate 1% among 320,000;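 active means every valid replicate shows activation above 250% relative to neutral control wells; inactive means the rest, any valid replicate at or below 250%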;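 further: OY570 slx delta 5 strain wells were the positive control but not used for scaling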
# AI-2 QS mod: modulators of Vibrio harveyi AI-2 quorum sensing system; Vibrio harveyi JMH597 AI-2 luminescence/OD600 ratio, 9 h; stronger effect = lower value; strain lacks LuxN and CqsS sensors; 0 = neutral-control median; activity change, % at 7.5 µM; hit rate 0.4% among 300,000; AID 2094; in the data active means activity change below about -75%, passing the limit was not always enough;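 further: luminescence divided by OD600 gain over 9 h not by final OD600 alone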
# ARNT-TACC3 inh: ARNT/TACC3 interaction disruption; AlphaScreen His-ARNT PAS-B/GST-TACC3 binding, luminescence; TACC3 fragment carries E629A point mutation; inhibition, % at 9.99 µM; Q9Y6A5; hit rate 0.66% among 390,000;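 active means mean inhibition of replicates at least 50% and at least half of replicates each reaching 50%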;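 further: 0% = complete ARNT plus TACC3 wells and 100% = ARNT alone without TACC3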
# aDG glyco up: alpha-DG glycosylation activation | hit rate 0.22% among 360,000 | activation, % at 10 µM | Pro5-aDG cells, alpha-DG glycosylation AlphaScreen (IIH6); 0% Pro5, 100% B10-LARGE cell signal;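 active means activation of at least 8% versus controls, or a plate z-score of at least 8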;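 further: Pro5 are CHO cells carrying HIG-tagged alpha-DG that lacks glycosylation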
# Bfl-1 A1 inh: inhibitors of the anti-apoptotic protein A1, read as caspase activation. caspase activation, % (concentration not given with the values). hit rate 0.066% among 330,000. MEF A1-2A-BIM cells, Caspase-Glo 3/7 luminescence, 3 h; percent of clofoctol response, vehicle zero;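 active means over half of replicate activation scores above 10%, or exactly half above 10 with the replicate mean above 10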
# aDG conf: confirmation of alpha dystroglycan glycosylation activators; shares compounds with aDG glyco up; Pro5-aDG cells, alpha-DG glycosylation, IIH6 AlphaLISA; scaled to LARGE-overexpressing B10 cells as 100%; activation, % at 10 µM (by protocol); hit rate 17% among 600;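 active means activation of at least 7% in one or more replicates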;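 further: cells exposed to compound for two days before detection; 0% = DMSO-treated Pro5 cells and 100% = DMSO-treated B10-LARGE cells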
# The depositor's hits bear a star; · = no result shown.
SMILES,SUMO Mot1 rescue,AI-2 QS mod,ARNT-TACC3 inh,aDG glyco up,Bfl-1 A1 inh,aDG conf
CCc1ccc(CNCc2ccc(OCC(O)CN(C)Cc3ccccc3)cc2)nc1 (stereo not given),5,8,27,2,0,·
CC(C)(C)c1nnc(NC(=O)Nc2ccc(Cl)cc2)s1,2,1,·,2.2*,-1,0
COCCN(C(=O)c1csnn1)C(C(=O)NC1CCCCC1)c1ccc(Cl)cc1 (stereo not given),-6,27,-2,0,0,·
COC(=O)c1c(NC(=O)CSc2nnc(-c3ccco3)n2C)sc(C)c1C,-19,10,-6,6.1*,-1,0
COc1ccc(NC(C)C(=O)N/N=C/c2ccc([N+](=O)[O-])s2)cc1 (stereo not given),-14,78,7,9.7*,1,3
O=C(Nc1ccccc1Cl)C1C(c2ccccc2)C1(Cl)Cl (stereo not given),22,-3,37,6.2*,0,0
COc1ccc(C(=O)NCc2ccc(OCCN(C)C)cc2)cc1OC,21,14,-2,0,0,·
CC(=O)N1CCCc2cc(S(=O)(=O)N3CCC(C)CC3)ccc21,7,4,8,23*,0,-1
Cc1ccc(C2(c3noc(CN4CCC(c5ccncc5)CC4)n3)CCCC2)cc1,-21,21,·,6.0*,0,0
O=C(Cc1c[nH]c2ccccc12)N[C@@H](Cc1c[nH]c2ccccc12)C(=O)O,19,3,-3,0,0,·
CCS(=O)(=O)N1CCCC(C(=O)c2ccc(OC)cc2C)C1 (stereo not given),-4,52,-2,25*,0,0
CC(C)c1ccc(NC(=O)C2Cc3c(-c4ccc(Cl)cc4)ccnc3O2)cc1 (stereo not given),·,·,·,5.0*,·,6.5*
CN1CCN(c2ccc(S(=O)(=O)N3CCCCC3)cc2NC(=O)/C=C/c2ccc(OC(F)F)cc2)CC1,17,13,·,7.5*,2,17*
O=C(NCCc1ccccc1)c1cccc(S(=O)(=O)NCc2ccccc2)c1,37,-28,-2,0,1,·
O=C(C1CCN(c2nnc(-n3cccc3)s2)CC1)N1CCN(c2cccc(C(F)(F)F)c2)CC1,-16,18,-1,8.0*,-1,0
COc1ccc2cc(CN(C(=O)Nc3ccccc3)C3CCCC3)c(=O)[nH]c2c1,-9,17,2,16*,-1,-1
C(=N\c1nc2ccccc2n1CCN1CCCCC1)/c1ccc2c(c1)OCO2,8,29,1,7.8*,0,2
CCN1CCN(C2=C(NS(=O)(=O)c3ccc(NC(C)=O)cc3)C(=O)c3ccccc3C2=O)CC1,-9,14,12,6.7*,1,0
CCOC(=O)C1=CN(Cc2cccc(F)c2)S(=O)(=O)N(CC)C1c1ccc(F)c(Cl)c1 (stereo not given),·,·,-4,0,·,·
Cc1ccc(NC(=O)c2ccc([N+](=O)[O-])s2)cc1S(=O)(=O)N1CCOCC1,-2,·,-4,9.0*,0,6.1*
CCC(CCC(=O)Nc1ccn(-c2ccccc2)n1)C(=O)O (stereo not given),14,7,·,0,0,·
Oc1cccc(C=NNc2ccccn2)c1,·,·,13,0,·,·
COc1ccc(CCN2C(=O)CSC2=Nc2ccc(C(C)C)cc2)cc1OC,-16,33,1,2.9*,0,0
CCC(C(=O)NCc1ccco1)N(C(=O)CNS(=O)(=O)c1ccc(F)cc1)c1ccccc1F (stereo not given),234,-3,-2,3.5*,0,-1
C/C(CC(=O)Nc1cc(C)ccn1)=N\NC(=O)c1cccc(C)c1,-12,42,26,0,-1,·
SMILES,SUMO Mot1 rescue,AI-2 QS mod,ARNT-TACC3 inh,aDG glyco up,Bfl-1 A1 inh,aDG conf
Cn1cc(Br)c(C(=O)NC2CCCCCC2)n1,-4,-7,-6,0,0,·
CN(C)CCCNC(=O)c1ccc(/C=N/O)nc1,·,·,28,0,·,·
COc1ccc(/C(N)=N/OC(=O)/C=C/c2ccccc2)cc1,154,6,·,0,0,·
O=C(CSCc1cccc(Br)c1)NC1CC1,16,2,-3,5.3*,-1,0
COc1cc2[nH]c3c(=O)n4c(nc3c2cc1OC)SCCC4,354,9,-8,31*,0,22*
O=C(NCC1CCCO1)C1CCN(C2CCN(C(=O)CC3CCCC3)CC2)CC1 (stereo not given),-18,21,2,3.7*,0,0
CNCCOCC(O)CSc1ccccc1 (stereo not given),38,6,4,0,0,·
Cc1csc2ncnc(NCCc3ccccn3)c12,11,13,-1,10*,0,2
O=C(CNC(=O)c1cccc(F)c1)N/N=C/c1ccc([N+](=O)[O-])s1,-8,-148*,·,11*,1,3
CC(C)c1cc(-c2cc(-c3ccc(Cl)cc3)on2)nc(NC2CCCC2)n1,304,8,-6,5.7*,-1,1
COc1cccc(CN(C)C(=O)c2cccc(S(=O)(=O)N3CCN(c4ccc(F)cc4)CC3)c2)c1OC,-9,35,-2,3.5*,0,0
CCOC(=O)N1CCN(S(=O)(=O)c2ccc(C(=O)Nc3sc4c(c3C(N)=O)CCN(CC)C4)cc2)CC1,0,23,3,86*,1,0
Oc1cccc(C=NCc2ccccc2)c1,1,12,5,51*,1,-1
Clc1ccc(-c2nc3c4ccccc4ccn3c2CC2CCCCC2)cc1,·,·,·,22*,·,3
Nc1nc(-c2cccnc2)nn1S(=O)(=O)c1ccccc1,20,11,14,7.2*,1,0
Cc1ccsc1/C=N/n1c(-c2ccccc2)n[nH]c1=S,1,15,39,0,-1,·
Nc1cc2c3ccccc3ccc2c2ccccc12,·,·,·,4.7*,·,0
COc1ccc(C2N=C(c3ccccc3)NO2)cc1OC (stereo not given),-7,8,10,2.8*,0,0
O=C(NNc1nc2ccccc2s1)C1CC1,-29,-33,-11,0,1,·
Cc1cc(C(=O)N/N=C/c2ccc([N+](=O)[O-])s2)c2ccccc2n1,-9,28,10,2,0,·
Brc1ccc(-c2noc(COc3ccc4ccccc4c3)n2)o1,14,9,-4,0,0,·
